Drawing on PubChem BioAssay, this text covers composite z-score and z-score for five compounds.

Activity calls are given as the source filed them.

Test [1] can be described thus: small molecules captured by biotinylated probe aFSTL3 – biochemical, small-molecule microarray, fluorescence 635/667, stem cell growth factor project, primary screen (AID 1064).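 Further: measures binding of the biotinylated anti-FSTL3 antibody to printed compounds.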 Particulars: higher = more signal.
Test [2] in a line: binders from COS7 lysate, DM2A8 probe, primary screen, torsin A project, cell lysate, small-molecule microarray, fluorescence 635/667 (AID 1065). The note with it: higher = more signal, COS7 lysate expressing mutant human TOR1A.
Test [3] can be described thus: small molecules captured by biotinylated probe aFGF2 – biochemical, small-molecule microarray, fluorescence 635/667, stem cell growth factor project, primary screen (AID 1067).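 Further: measures binding of biotinylated aFGF2 protein to printed compounds on slides; z-score merges feature fluorescence and signal-to-noise across triplicate slides.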 Particulars: higher = more signal.
Test [4] can be described thus: small molecules captured by biotinylated probe aFGF10 – biochemical, small-molecule microarray, fluorescence 635/667, stem cell growth factor project, primary screen (AID 1071).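 Further: score merges 667 nm spot intensity and signal to noise from triplicate slides.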 The note with it: higher = more signal.
The target of test [5] is Neurogenic locus notch homolog protein 2 (Homo sapiens) (UniProt Q04721). Description: small molecules binding Notch2 protein – biochemical, small-molecule microarray, 635 nm fluorescence, stem cell growth factors, primary screen (AID 1073). The note with it: higher = more signal.
In test [6] the target is Pro-neuregulin-1, membrane-bound isoform (Homo sapiens) (UniProt Q02297). Description: small molecules binding neuregulin-1 protein – biochemical, small-molecule microarray, fluorescence 635/667, psychiatric disease protein project, primary screen (AID 1075).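 Further: score combines 667 nm spot fluorescence with signal to noise.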 The note with it: NRG1 binding, 635 nm fluorescence, higher = more signal.
For test [7], the system named is Neuregulin-1 EGF-like domain. Description: small molecules binding NRG1 EGF domain – biochemical, small-molecule microarray, 635 nm fluorescence, primary screen (AID 1081).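 Further: binding of the protein to compounds printed on small-molecule microarray slides.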 The note with it: higher = more signal.
A short description of test [8]: FRG1 expression reporter modulators in myotubes – cell-based, C2C12 myotubes, firefly/Renilla luciferase, luminescence, FRG1 inhibition for FSHD, primary screen (AID 1084). Particulars: FRG1 promoter luciferase, higher = more signal, called active from +8 up or from −8 down.
Test [9] can be described thus: small molecules captured by biotinylated probe aFST – biochemical, small-molecule microarray, fluorescence 635/667, stem cell growth factor project, primary screen (AID 1086).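 Further: score merges 667 nm fluorescence with signal-to-noise of each printed compound spot.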 The note with it: higher = more signal.
Test [10] in a line: binders of probe aHhip on microarray, primary screen, stem cell growth factor project, biochemical, small-molecule microarray, fluorescence 635/667 (AID 1087).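 Further: score merges spot fluorescence at 667nm with spot signal to noise ratio.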 The note with it: higher = more signal.
Test [11] deals with PRMT1 (protein arginine N-methyltransferase 1). Description: small molecules binding arginine methyltransferase PRMT1 – biochemical, small-molecule microarray, 635 nm fluorescence, primary screen (AID 1088).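 Further: binding of Prmt1 protein to compounds spotted on small-molecule microarray slides.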 Particulars: higher = more signal.
Test [12] is described as follows: growth effects on S. cerevisiae YJM789 – YJM789 clinical isolate, OD600, 24 h, basal, primary screen (AID 1089).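 Further: growth of clinical yeast isolate S. cerevisiae YJM 789 seeded 1000 cells per well; test concentration not given here.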 The note with it: higher = more signal, called active from +8 up or from −8 down.
A short description of test [13]: S. pombe growth modifiers, basal conditions – strain 972, OD600, 24 h, no modulator, primary screen (AID 1090).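 Further: basal condition with compound alone and no growth modifier present; test concentration not given here.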 The note with it: S. pombe 972 growth, higher = more signal, called active from +8 up or from −8 down.
Test [14] can be described thus: budding yeast growth modifiers under rapamycin – strain BY4716, OD600, 96 h, primary screen (AID 1091). Further: test concentration not given here. Particulars: S. cerevisiae BY4716 + rapamycin, higher = more signal, called active from +8 up or from −8 down.
In test [15] the target is Torsin-1A-interacting protein 2 (Homo sapiens) (UniProt Q8NFQ8). The test can be described thus: small molecules binding lysate-expressed LULL1 – cell lysate, human LULL1 lysate, 635/667 nm fluorescence, primary screen (AID 1092).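 Further: probe is lysate of COS7 cells overexpressing human LULL1; score merges per-feature 667 nm fluorescence with signal-to-noise.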 The note with it: small-molecule microarray, hLULL1 lysate binding, 635 nm fluorescence; higher = more signal.
Test [16] in a line: optical density change of DRC41 E. coli – strain DRC41, OD650, 24 h, E. coli filamentation project, primary screen (AID 1093).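 Further: MC1000 strain lacking acrAB efflux and sulA so SOS filamentation is blocked; test concentration not given here.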 Particulars: E. coli DRC41 growth, higher = more signal, called active from +8 up or from −8 down.
Test [17] in a line: probe aLefty2 binding to arrayed compounds – biochemical, biotinylated probe, 635/667 nm fluorescence, primary screen (AID 1094).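 Further: score merges spot fluorescence near 667 nm with spot signal-to-noise ratio.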 The note with it: small-molecule microarray, higher = more signal.
For test [18], the system named is Noggin (protein binding on small-molecule microarray). Description: small molecules binding Noggin protein – biochemical, 635/667 nm fluorescence, primary screen (AID 1095).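 Further: score merges 667 nm feature fluorescence with signal to noise over triplicate slides.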 The note with it: 635 nm fluorescence, higher = more signal.
Test [19] deals with Neurogenic locus notch homolog protein 3 (Homo sapiens) (UniProt Q9UM47). Description: small molecules binding NOTCH3 protein – biochemical, 635/667 nm fluorescence, primary screen (AID 1096). Particulars: small-molecule microarray, 635 nm fluorescence, higher = more signal.
Test [20] in a line: probe aEGFR binding to arrayed compounds – biochemical, biotinylated probe, 635/667 nm fluorescence, primary screen (AID 1097).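 Further: probe is a biotinylated anti-EGFR antibody binding compounds printed on slides; score combines fluorescence near 667 nm and signal to noise of each spot.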 The note with it: small-molecule microarray, higher = more signal.

Chain of Torsin-1A-interacting protein 2 (Homo sapiens) (Q8NFQ8 whole entry, looked up): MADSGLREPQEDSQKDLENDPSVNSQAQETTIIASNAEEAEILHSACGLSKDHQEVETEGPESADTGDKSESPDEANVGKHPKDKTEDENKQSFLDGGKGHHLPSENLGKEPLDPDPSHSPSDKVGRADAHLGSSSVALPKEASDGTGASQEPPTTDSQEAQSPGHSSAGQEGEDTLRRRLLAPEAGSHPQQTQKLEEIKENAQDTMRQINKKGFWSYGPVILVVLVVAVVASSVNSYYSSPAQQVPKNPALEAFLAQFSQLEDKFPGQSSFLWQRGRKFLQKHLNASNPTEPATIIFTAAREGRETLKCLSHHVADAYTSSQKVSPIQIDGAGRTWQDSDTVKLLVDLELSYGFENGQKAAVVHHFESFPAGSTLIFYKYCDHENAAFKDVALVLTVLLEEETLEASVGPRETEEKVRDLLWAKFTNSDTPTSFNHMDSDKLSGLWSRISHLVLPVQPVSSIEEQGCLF
Chain of Pro-neuregulin-1, membrane-bound isoform (Homo sapiens) (Q02297 whole entry, looked up, the tested form may be a part, canonical isoform): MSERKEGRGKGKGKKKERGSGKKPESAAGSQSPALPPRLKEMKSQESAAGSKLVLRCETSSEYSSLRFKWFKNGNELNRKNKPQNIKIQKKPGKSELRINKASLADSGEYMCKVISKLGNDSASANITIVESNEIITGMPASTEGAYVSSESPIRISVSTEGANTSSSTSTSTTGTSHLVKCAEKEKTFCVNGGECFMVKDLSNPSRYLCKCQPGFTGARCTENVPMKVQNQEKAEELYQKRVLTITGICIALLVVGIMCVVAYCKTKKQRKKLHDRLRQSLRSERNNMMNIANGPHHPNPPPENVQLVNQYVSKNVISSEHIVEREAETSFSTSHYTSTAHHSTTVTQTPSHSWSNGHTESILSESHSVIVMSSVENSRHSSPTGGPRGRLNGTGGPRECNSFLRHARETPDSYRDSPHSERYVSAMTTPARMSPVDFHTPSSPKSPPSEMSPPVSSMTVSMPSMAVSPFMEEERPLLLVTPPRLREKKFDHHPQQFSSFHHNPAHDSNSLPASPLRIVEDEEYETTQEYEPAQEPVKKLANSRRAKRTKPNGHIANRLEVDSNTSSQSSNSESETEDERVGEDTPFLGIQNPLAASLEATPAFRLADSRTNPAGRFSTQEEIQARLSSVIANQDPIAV
Chain of Neurogenic locus notch homolog protein 2 (Homo sapiens) (Q04721 whole entry, looked up, canonical isoform): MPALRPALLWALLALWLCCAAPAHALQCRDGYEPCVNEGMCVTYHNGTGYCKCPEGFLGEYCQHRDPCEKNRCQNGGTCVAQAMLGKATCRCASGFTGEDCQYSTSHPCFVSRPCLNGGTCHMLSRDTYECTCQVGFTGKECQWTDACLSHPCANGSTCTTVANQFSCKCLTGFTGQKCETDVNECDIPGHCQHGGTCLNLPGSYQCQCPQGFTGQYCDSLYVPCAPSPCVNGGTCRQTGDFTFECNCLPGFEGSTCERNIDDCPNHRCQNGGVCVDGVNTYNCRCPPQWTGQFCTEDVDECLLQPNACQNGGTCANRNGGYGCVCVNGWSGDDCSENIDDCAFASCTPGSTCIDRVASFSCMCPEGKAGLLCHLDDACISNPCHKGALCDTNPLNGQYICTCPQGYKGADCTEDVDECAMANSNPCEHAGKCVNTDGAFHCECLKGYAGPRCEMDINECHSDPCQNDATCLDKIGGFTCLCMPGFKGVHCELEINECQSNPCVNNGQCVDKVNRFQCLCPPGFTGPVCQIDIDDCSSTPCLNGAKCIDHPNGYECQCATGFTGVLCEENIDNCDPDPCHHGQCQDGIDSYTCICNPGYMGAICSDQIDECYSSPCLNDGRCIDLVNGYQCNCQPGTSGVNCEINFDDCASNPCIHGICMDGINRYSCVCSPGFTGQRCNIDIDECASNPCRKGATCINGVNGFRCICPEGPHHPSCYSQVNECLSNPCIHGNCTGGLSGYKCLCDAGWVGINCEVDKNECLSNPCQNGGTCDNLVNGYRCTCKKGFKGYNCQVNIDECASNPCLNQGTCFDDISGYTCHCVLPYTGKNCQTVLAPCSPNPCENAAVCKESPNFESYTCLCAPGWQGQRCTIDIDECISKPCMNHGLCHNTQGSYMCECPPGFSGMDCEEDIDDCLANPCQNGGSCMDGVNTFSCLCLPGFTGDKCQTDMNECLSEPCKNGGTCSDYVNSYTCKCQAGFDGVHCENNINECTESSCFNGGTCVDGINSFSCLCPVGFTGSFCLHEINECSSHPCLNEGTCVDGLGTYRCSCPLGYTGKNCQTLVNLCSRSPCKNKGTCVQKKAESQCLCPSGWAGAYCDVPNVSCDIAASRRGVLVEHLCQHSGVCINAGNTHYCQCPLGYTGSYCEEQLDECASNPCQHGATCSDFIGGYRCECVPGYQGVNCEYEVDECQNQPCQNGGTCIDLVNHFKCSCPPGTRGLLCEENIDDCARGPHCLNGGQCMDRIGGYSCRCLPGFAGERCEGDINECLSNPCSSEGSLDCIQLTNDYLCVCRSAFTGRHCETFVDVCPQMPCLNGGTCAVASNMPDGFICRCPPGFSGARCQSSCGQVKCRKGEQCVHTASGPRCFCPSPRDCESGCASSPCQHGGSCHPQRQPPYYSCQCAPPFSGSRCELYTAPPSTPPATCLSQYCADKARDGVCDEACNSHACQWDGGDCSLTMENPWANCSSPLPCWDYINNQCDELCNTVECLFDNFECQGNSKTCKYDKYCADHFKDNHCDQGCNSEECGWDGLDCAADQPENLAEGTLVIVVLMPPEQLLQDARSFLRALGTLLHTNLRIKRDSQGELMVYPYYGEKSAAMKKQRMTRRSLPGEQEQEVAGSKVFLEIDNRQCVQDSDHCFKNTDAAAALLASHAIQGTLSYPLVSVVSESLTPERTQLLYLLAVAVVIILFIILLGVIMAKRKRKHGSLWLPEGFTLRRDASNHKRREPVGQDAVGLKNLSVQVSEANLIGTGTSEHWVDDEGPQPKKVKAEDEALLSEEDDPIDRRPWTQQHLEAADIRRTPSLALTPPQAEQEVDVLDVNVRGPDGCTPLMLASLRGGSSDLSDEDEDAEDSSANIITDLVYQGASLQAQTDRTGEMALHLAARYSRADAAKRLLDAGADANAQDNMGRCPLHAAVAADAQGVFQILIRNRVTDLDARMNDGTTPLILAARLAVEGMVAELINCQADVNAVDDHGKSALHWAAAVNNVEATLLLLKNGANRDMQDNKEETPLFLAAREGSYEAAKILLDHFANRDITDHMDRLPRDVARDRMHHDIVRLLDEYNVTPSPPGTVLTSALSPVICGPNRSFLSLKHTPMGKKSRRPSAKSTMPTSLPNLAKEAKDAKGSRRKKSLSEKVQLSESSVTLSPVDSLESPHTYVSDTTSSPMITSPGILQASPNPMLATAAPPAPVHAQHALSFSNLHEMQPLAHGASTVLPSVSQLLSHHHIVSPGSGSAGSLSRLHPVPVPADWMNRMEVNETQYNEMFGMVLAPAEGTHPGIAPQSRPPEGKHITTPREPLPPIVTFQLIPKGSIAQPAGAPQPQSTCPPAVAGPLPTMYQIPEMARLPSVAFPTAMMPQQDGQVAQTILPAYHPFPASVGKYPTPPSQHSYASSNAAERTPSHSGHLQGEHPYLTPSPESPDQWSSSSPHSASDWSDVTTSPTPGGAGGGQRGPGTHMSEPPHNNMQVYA

For the compound `C=CCC(OC(C)=O)[C@@H]1[C@@H](N(Cc2cc3ccccc3o2)C(=O)Cc2ccc(OC)cc2)c2cc(OCCCO)ccc2N1C(=O)c1ccc2ccccc2c1` (stereo not given in full), the composite z-score is 0.0894 in test [1]; 0.196 in test [2]; -0.062 in test [3]; 0.0575 in test [4]; -0.709 in [5]; -0.336 in test [6]. The composite z-score in test [7] was -0.0601; in [9], -0.005; in test [10], 0.0505; in test [11], -0.843; in test [15] it was -0.266; in test [17], -0.0097. Further, the composite z-score in [18] is -0.104; in [19], -0.379; in test [20], -0.201. Also, the z-score in test [8] was -0.194 (inactive); in test [12], -0.179 (inactive); in test [13] it was 0.568 (inactive); in test [14] it was 0.194 (inactive); in test [16], -0.457 (inactive).
Consider `CCCCN1CC=CC23O[C@@H]4C=CCCOC(=O)C4[C@H]2C(=O)N(CCCCCO)[C@@H]3C1=O` (stereo not given in full), for which the composite z-score in test [1] is -0.376; in [2], -0.055; in test [3], -0.107; in test [4], -0.0632; in [5] it was -1.06; in test [6] it was -0.169. The composite z-score was 1.46 in test [7]; -0.79 in [9]; 0.107 in [10]; -0.726 in test [11]; 0.905 in test [15]; -0.168 in test [17]. Also, the values for the composite z-score in test [18], in test [19] and in [20] were -0.548, -0.73 and -0.0987, respectively. For the same compound, the z-score in test [8] was -0.834 (inactive); in test [12], -0.494 (inactive); in [13] it was 0.0411 (inactive); in [14], 0.025 (inactive); in test [16], -0.0111 (inactive).
`O=C1NC(=O)C2C1C=CC(C(O)C1CC=CCC1)N2Nc1ccccn1` (stereo not given): the composite z-score was 0.0882 in [1]; 0.922 in [2]; 0.135 in test [3]; 0.938 in test [4]; 1.2 in [5]; -0.0625 in test [6]. The composite z-score in [7] is 1.11; in test [9], 0.324; in [10] it was -0.445; in test [11], 0.241; in test [15], 0.861; in test [17], 0.113. Moreover, the composite z-score in test [18] was -0.0801; in test [19], 0.328; in [20], 0.26. In addition, the z-score was 0.845 (inactive) in test [8]; 1.13 (inactive) in test [12]; 0.869 (inactive) in test [13]; 0.728 (inactive) in test [14]; -0.813 (inactive) in [16].
As to `CC(=O)NCCCC[C@@H]1NC(=O)[C@H]2C[C@@H](C(=O)O)[C@@H](c3ccc(O)cc3)N2C1=O`, the composite z-score is -0.0025 in test [1]; 0.843 in test [2]; -0.0135 in test [3]; 0.607 in test [4]; 1.23 in [5]; 1.1 in [6]. Besides, the composite z-score in test [7] was found to be 1.3; in [9], 0.904; in test [10] it was 0.213; in test [11], 1.55; in test [15] it was 2.84; in test [17] it was 0.14. Besides, the composite z-score in test [18] was 1.67; in [19], 1.04; in [20], 0.138. Also, the z-score in [8] is -0.316 (inactive); in test [12], 2.13 (inactive); in test [13] it was -2.62 (inactive); in test [14], 2.72 (inactive); in test [16], -0.817 (inactive).
As for `CN1CCC(CCCO)=CC1c1cccs1` (stereo not given), the composite z-score in test [1] is -0.017; in test [2], 0.0383; in [3], -0.159; in test [4], -0.959; in test [5], -1.01; in test [6], 0.968. The composite z-score in test [7] was 0.72; in [9], -0.142; in test [10] it was -0.0491; in test [11] it was -0.0029; in test [15] it was -0.93; in test [17] it was -0.166. Besides, the composite z-score is 0.0615 in test [18], 0.0121 in test [19] and -0.108 in test [20]. Moreover, the z-score in test [8] is 0.159 (inactive); in [12], -1.69 (inactive); in test [13] it was -0.327 (inactive); in test [14], -0.489 (inactive); in test [16], 0.345 (inactive).
